DUX4 inh = blocks DUX4-driven transcriptional activation | activity change, negative = inhibition, % (no concentration beside the values) | AID 1224904 | 293T-iDUX4 ZSCAN4-Gaussia luciferase reporter, 24 h; active compounds read low | actives 0.8% (n = 37,000);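 active = mean inhibition of at least 10% in the main channel, exceeding the control channel by a set limit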;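 also: 0% = median of neutral control wells and -100% = median of positive control wells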
Numbers without * were called inactive; ! = a repeat was not active. The entries come from a sample that favours hits as a whole.

SMILES	DUX4 inh
O=C([C@@H]1[C@@H](CO)[C@@H]2Cn3c(ccc(C4=CCCCC4)c3=O)[C@@H]2N1Cc1nccs1)N1CCOCC1	-2
O=C(NCC1CC1)[C@H]1[C@H](CO)[C@H]2Cn3c(ccc(-c4cccnc4)c3=O)[C@H]2N1Cc1cocn1	-2
COc1ccc(-c2ccc([C@H]3[C@@H](CO)N4C(=O)CN(C(=O)c5ccccc5)C[C@@H]34)cc2)cc1	12
COc1ccc2c3c([nH]c2c1)[C@H](CO)N(Cc1nccs1)CC31CCN(Cc2nccs2)CC1	2
C[C@@H]1CN([C@@H](C)CO)C(=O)c2c(c3ccccc3n2C)-c2ccccc2CO[C@H]1CN(C)Cc1cccc(O)c1	-9
COc1cccc(CN2CCCCN3[C@H](CO)[C@H](c4ccc(-c5cccc(C#N)c5)cc4)[C@@H]3C2)c1	-3
COc1ccccc1CN(C)C[C@@H]1OCc2cn(nn2)CCCC(=O)N([C@@H](C)CO)C[C@H]1C	2
C[C@@H]1CN([C@H](C)CO)C(=O)c2cc(NC(=O)CCN3CCOCC3)ccc2O[C@@H]1CN(C)S(=O)(=O)c1cccs1	0
CCS(=O)(=O)N1CC2(CN(Cc3ccccc3F)[C@@H](CO)c3[nH]c4cc(OC)ccc4c32)C1	-46*
COc1cccc(-c2ccc(C3[C@H]4CNC[C@@H]3N4Cc3ccccc3F)cc2)c1 (stereo partly drawn)	7
CCCNC(=O)N1CC2(CN(C)C2)c2c([nH]c3cc(OC)ccc23)[C@H]1CO	9
COc1ccc(C#Cc2ccc3c(c2)[C@@H]2[C@@H](CCN2C(C)=O)[C@@H](CO)N3)cc1	19
CCCN(C)C[C@H]1OCCCC[C@H](C)Oc2ccc(NC(=O)c3ccncc3)cc2C(=O)N([C@H](C)CO)C[C@H]1C	0
COc1ccccc1CN1[C@@H]2CNC[C@H]1C2c1ccc(-c2ccc(C#N)cc2)cc1 (stereo partly drawn)	1
C[C@H]1CN([C@@H](C)CO)C(=O)CCCn2nncc2CO[C@@H]1CN(C)Cc1ccc(O)cc1	0
COc1ccc2c3c(n(C)c2c1)[C@H](CO)N(Cc1ccccc1OC)CC31CN(CC2CCOCC2)C1	-10
O=C(Nc1ccc(F)cc1)N1CCCCN2[C@H](C1)[C@H](c1ccc(-c3cccc(F)c3)cc1)[C@@H]2CO	9
OC[C@@H]1Nc2ccc(-c3ccc(F)cc3)cc2[C@H]2[C@@H]1CCN2Cc1ccc(F)cc1	-3
O=C(C[C@@H]1C[C@H]2c3cc(NC(=O)Nc4ccc(C(F)(F)F)cc4)ccc3O[C@H]2[C@H](CO)O1)NCc1ccc2c(c1)OCO2	-47*
OC[C@H]1[C@@H](c2ccc(C#Cc3cccnc3)cc2)[C@H]2CN(Cc3ccccc3F)CCCCN21	-43*
C/C=C/c1ccc(C2[C@H]3CNC[C@@H]2N3Cc2nccs2)cc1 (stereo partly drawn)	9
CCCC#Cc1ccc([C@@H]2[C@@H](CO)N3C(=O)CN(C(=O)Nc4cc(F)ccc4F)C[C@H]23)cc1	5
COCC(=O)N1CC[C@H]2[C@H](CO)Nc3ccc(-c4ccc(C#N)cc4)cc3[C@H]21	3
O=C(c1ccc(F)cc1)N1CC[C@@H]2[C@H]1c1cc(C#Cc3ccc(F)cc3)ccc1N[C@@H]2CO	3
CCCNC(=O)[C@H]1[C@H](CO)[C@H]2Cn3c(ccc(C4=CCCC4)c3=O)[C@@H]1N2CCC(F)(F)F	-3
SMILES	DUX4 inh
CCS(=O)(=O)Nc1ccc2c(c1)C(=O)N(C)[C@H]1CC[C@@H](CC(=O)NC)O[C@H]1CO2	-4
Cc1ccccc1S(=O)(=O)N1C[C@@H](O)COC[C@@H]2O[C@H](CC(=O)O)CC[C@H]21	14
N#Cc1ccc(-c2ccc(C3[C@@H]4CN(Cc5ccccc5F)C[C@H]3N4)cc2)cc1 (stereo partly drawn)	-44*!
COc1ccc(NC(=O)Nc2ccc3c(c2)[C@@H]2C[C@@H](CC(=O)N[C@@H](C)c4ccccc4)O[C@H](CO)[C@@H]2O3)cc1	4
CCCNC(=O)N1[C@H](CO)[C@@H](c2ccc(C3=CCCC3)cc2)[C@@H]1CN(C)C(C)=O	1
C/C=C/c1ccc([C@H]2[C@@H](CO)N3C(=O)CN(C(=O)Nc4ccc(F)cc4)C[C@@H]23)cc1	6
CCS(=O)(=O)N1CCCCN2[C@H](CO)[C@H](c3ccc(-c4ccccc4C)cc3)[C@H]2C1	-5
O=C(C[C@@H]1C[C@H]2c3cc(NC(=O)Nc4ccc(C(F)(F)F)cc4)ccc3O[C@H]2[C@H](CO)O1)NCc1ccc(Cl)cc1	-37*
N#Cc1cccc(-c2ccc(C3[C@@H]4CN(S(=O)(=O)c5ccccc5F)C[C@H]3N4)cc2)c1 (stereo partly drawn)	-54*!
O=C(Nc1cccc(F)c1)N1CC(=O)N2[C@H](CO)[C@@H](c3ccc(C#CCC4CCCC4)cc3)[C@H]2C1	-7
O=C(N[C@@H]1CC[C@H](CCNS(=O)(=O)c2ccccc2Cl)O[C@@H]1CO)c1ccc(F)cc1	3
N#Cc1ccc(-c2ccc([C@H]3[C@H]4CN(C(=O)Nc5ccc(F)cc5)CCCCN4[C@H]3CO)cc2)cc1	39
O=C(C[C@H]1C[C@@H]2c3cc(NC(=O)C4CCOCC4)ccc3O[C@@H]2[C@@H](CO)O1)NCc1cc(F)ccc1F	2
COCC(=O)N1CC2(C1)[C@H](c1ccc(-c3ccccc3)cc1)[C@H](CO)N2C(=O)COC	1
CC(C)CC#Cc1ccc([C@@H]2[C@H](CO)N3CCCCN(S(=O)(=O)c4ccc(F)cc4)C[C@@H]23)cc1	1
CN(C)C(=O)c1cccc(-c2ccc([C@@H]3[C@@H](CO)N4CCCCN(C(=O)C5CCC5)C[C@H]34)cc2)c1	29
CCCNC(=O)N1CC2(CN(Cc3ccc(F)cc3)C2)c2c([nH]c3cc(OC)ccc23)[C@@H]1CO	-37*
Cc1ccccc1S(=O)(=O)N1C[C@@H]2N[C@H](C1)C2c1ccc(-c2cccc(C#N)c2)cc1 (stereo partly drawn)	-71*!
O=C(Nc1ccccc1F)N1CCCCN2[C@H](CO)[C@@H](c3ccc(C#Cc4cccnc4)cc3)[C@H]2C1	-3
C=C(C)C[C@H]1CCn2nncc2COCCNC1=O	-1
O=C(NC1CCCC1)N1CCCCN2[C@H](CO)[C@H](c3ccc(-c4cncnc4)cc3)[C@H]2C1	4
CCCNC(=O)N1CC2(C1)CN(Cc1ccc(F)cc1)[C@H](CO)c1[nH]c3cc(OC)ccc3c12	-8
COc1ccc2c3c([nH]c2c1)[C@H](CO)N(Cc1ccc(Cl)cc1)CC31CCN(C(=O)CN(C)C)CC1	11
Cc1ccccc1-c1ccc([C@H]2[C@H]3CN(S(C)(=O)=O)CCCCN3[C@H]2CO)cc1	-6
CO[C@@H](CN(C)C(=O)C1CCOCC1)[C@@H](C)CN(C(=O)Nc1ccc(F)cc1)[C@@H](C)CO	-5
SMILES	DUX4 inh
OC[C@H]1Nc2ccc(-c3cccc(F)c3)cc2[C@@H]2[C@H]1CCN2Cc1ccc(F)cc1	-24*
COCC#Cc1ccc([C@@H]2[C@H]3CN(Cc4ccccc4F)CCCCN3[C@H]2CO)cc1	1
COc1ccccc1CN1C[C@@H]2N[C@H](C1)C2c1ccc(-c2ccncc2)cc1 (stereo partly drawn)	-14*!
CCS(=O)(=O)N1CCCCN2[C@H](CO)[C@@H](c3ccc(-c4ccccc4C)cc3)[C@@H]2C1	10
O=C1N[C@H](Cc2ccccc2)COCc2cnnn2CC[C@@H]1Cc1cccc(Cl)c1	2
C[C@H]1CN([C@@H](C)CO)C(=O)c2ccccc2-c2ccccc2CO[C@@H]1CN(C)S(=O)(=O)c1cccc(F)c1	5
